An excerpt weighted towards active compounds, which were near 1.6% of everything screened.
HTR5A inv ctr: counter-screen for OPRM1-OPRD1 inverse agonists: human HTR5A inverse agonism. P47898. HTR5A cell line, luminescence. inhibition, % at 9.3 µM. 0.083% of 340,000 active; in the data active = inhibition mostly above about 23%, no sharp cut-off; inactive = mostly below about 18%;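 also: 0% = cells with DMSO and 100% = no-cell wells with DMSO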
MOR-DOR inv ag: inverse agonist of human OPRM1-OPRD1 heterodimerization. AID 504357. P35372+P41143. cell-based MOR-DOR heterodimer luminescence, inverse agonism. inhibition, % at 9.3 µM. 0.21% of 340,000 active; in the data active = inhibition above about 22%, passing the limit was not always enough;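 also: 0% = cells with DMSO and 100% = wells without cells with DMSO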
m5-HT2A agonist: activates the mouse 5-HT2A serotonin receptor. activation, % at 7.6 µM. AID 624169. 0.66% of 360,000 active. CHO-K1 mHTR2A beta-arrestin complementation, luminescence; percent of 30 µM serotonin response;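 active = activation above a run cutoff, the mean activation of all tested compounds plus 3 SD, cut at about 14% in these data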;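 also: 0% = plate median of compound wells and 100% = 30 µM serotonin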
OPRM1-OPRD1 ag: OPRM1-OPRD1 heterodimerization agonism; cells, luminescence; activation, % at 9.3 µM; 0.3% of 340,000 active; in the data active = activation above about 18%;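 also: 0% = vehicle-treated cells and 100% = reference agonist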
HTR5A ag ctr: activates human HTR5A in OPRM1-OPRD1 agonist counter-screen; P47898; HTR5A agonist assay, luminescence, cell-based; activation, % at 9.3 µM; 0.61% of 340,000 active; in the data active = activation mostly above about 9.5%, no sharp cut-off; inactive = mostly below about 7.6%;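 also: 0% = cells with vehicle only and 100% = reference agonist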
MOR ag counter: activates human mu opioid receptor in HTR2A counterscreen | 5.3% of 2,300 active | U2OS OPRM1 beta-arrestin PathHunter, luminescence; DMSO 0%, DAMGO 9.3 µM 100% | activation, % at 9.3 µM | shares compounds with m5-HT2A agonist;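 active = mean activation above the mean of DMSO-only wells plus 3 SD, cut at about 0.5% in these data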
Target sequence (P35372 whole entry, looked up): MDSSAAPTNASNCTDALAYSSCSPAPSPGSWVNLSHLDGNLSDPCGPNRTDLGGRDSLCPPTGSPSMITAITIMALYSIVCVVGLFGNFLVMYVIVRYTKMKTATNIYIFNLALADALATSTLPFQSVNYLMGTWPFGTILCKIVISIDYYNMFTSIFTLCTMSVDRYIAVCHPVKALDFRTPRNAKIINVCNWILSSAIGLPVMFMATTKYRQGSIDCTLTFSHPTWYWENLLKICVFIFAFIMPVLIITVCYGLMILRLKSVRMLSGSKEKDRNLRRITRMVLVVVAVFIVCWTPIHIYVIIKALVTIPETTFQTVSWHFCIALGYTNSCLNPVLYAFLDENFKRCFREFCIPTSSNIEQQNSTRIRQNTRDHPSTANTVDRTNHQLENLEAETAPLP
HTR2A ag conf: mouse HTR2A agonism confirmed; shares compounds with m5-HT2A agonist; activation, % at 7.6 µM; 19% of 2,300 active; CHO-K1 PathHunter beta-arrestin recruitment, luminescence; DMSO 0%, 30 µM serotonin 100%;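 active = mean activation across triplicates above the hit threshold derived in the original primary screen, cut at about 15% in these data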
* hit, by the source's call.

What do the screens show for `Nc1nc(F)nc2c1ncn2[C@@H]1O[C@H](CO)[C@@H](O)[C@H]1O`?
HTR5A inv ctr: -18; MOR-DOR inv ag: -72; m5-HT2A agonist: 20*; OPRM1-OPRD1 ag: 13; HTR5A ag ctr: 5; MOR ag counter: 0.9*; HTR2A ag conf: 11

How did COc1ccc2[nH]cc(CCN=C3SCC(=O)N3C)c2c1 do in these assays?
HTR5A inv ctr: -5; MOR-DOR inv ag: 9; m5-HT2A agonist: 18*; OPRM1-OPRD1 ag: -2; HTR5A ag ctr: 6; MOR ag counter: 0; HTR2A ag conf: 3

What do the screens show for `CCOc1cc(CN2CCN(c3ncccn3)CC2)ccc1OC`?
HTR5A inv ctr: 18; MOR-DOR inv ag: 7; m5-HT2A agonist: 22*; OPRM1-OPRD1 ag: -1; HTR5A ag ctr: -4; MOR ag counter: -1; HTR2A ag conf: 50*

Results for COc1cc(-c2noc(C)c2C(=O)NCCc2cccs2)cc(OC)c1OC ?
HTR5A inv ctr: 3; MOR-DOR inv ag: 14; m5-HT2A agonist: 0; OPRM1-OPRD1 ag: -3; HTR5A ag ctr: -1

How did O=C(c1cc2ccccn2n1)N1CCN(c2ccccn2)CC1 do in these assays?
HTR5A inv ctr: -21; MOR-DOR inv ag: 3; m5-HT2A agonist: 17*; OPRM1-OPRD1 ag: -1; HTR5A ag ctr: -2; MOR ag counter: 0; HTR2A ag conf: -4

Results for Cc1cc(C)c2c(CN(Cc3ccccc3)Cc3ccccc3)cc(=O)oc2c1 ?
m5-HT2A agonist: -4

Results for CCOC(=O)N1CCC(NC(=O)c2ccc3c(Cl)c4c(nc3c2)CCCC4)CC1 ?
HTR5A inv ctr: -7; MOR-DOR inv ag: 1; m5-HT2A agonist: 18*; OPRM1-OPRD1 ag: 0; HTR5A ag ctr: 1; MOR ag counter: -1; HTR2A ag conf: -3

Results for Cc1cc(C)cc(-n2c(C)cc(/C=C3\C(=N)N4N=C(CC(C)C)SC4=NC3=O)c2C)c1 ?
HTR5A inv ctr: 14; MOR-DOR inv ag: 1; m5-HT2A agonist: 18*; OPRM1-OPRD1 ag: 0; HTR5A ag ctr: 6; MOR ag counter: 0; HTR2A ag conf: -2

How did O=C(Nc1ncn[nH]1)C(F)(F)C(F)F do in these assays?
HTR5A inv ctr: 5; MOR-DOR inv ag: 4; m5-HT2A agonist: 5; OPRM1-OPRD1 ag: -1; HTR5A ag ctr: -1

Results for Cc1ccc(S(=O)(=O)NCC(=O)N2CCCC2)cc1 ?
HTR5A inv ctr: 17; MOR-DOR inv ag: -20; m5-HT2A agonist: 7; OPRM1-OPRD1 ag: 4; HTR5A ag ctr: -2

What do the screens show for `CCc1ccc(CNC(=O)C(=O)NCC2CCCO2)cc1` (stereo not drawn)?
HTR5A inv ctr: -6; MOR-DOR inv ag: -3; m5-HT2A agonist: -5; OPRM1-OPRD1 ag: 1; HTR5A ag ctr: 2

What do the screens show for `CN(Cc1ccccn1)C(=O)c1cc(COc2ccc(F)c(F)c2)on1`?
m5-HT2A agonist: 0

Results for COCCn1c(=O)[nH]c2cc(C(=O)N3CCN(c4ccccc4OC)CC3)ccc2c1=O ?
HTR5A inv ctr: 8; MOR-DOR inv ag: 16; m5-HT2A agonist: 9; OPRM1-OPRD1 ag: -3; HTR5A ag ctr: -3

How did O=C(CN1CCN(C(=O)c2ccccc2)CC1)NC(=O)NCCC1=CCCCC1 do in these assays?
HTR5A inv ctr: -3; MOR-DOR inv ag: 4; m5-HT2A agonist: 20*; OPRM1-OPRD1 ag: -1; HTR5A ag ctr: 1; MOR ag counter: -1; HTR2A ag conf: -3

Results for Cc1sc(-c2ccccn2)nc1OC(=O)c1ccc(F)cc1F ?
HTR5A inv ctr: -15; MOR-DOR inv ag: -1; m5-HT2A agonist: 15*; OPRM1-OPRD1 ag: 0; HTR5A ag ctr: 6; MOR ag counter: -1; HTR2A ag conf: 8

Results for COc1ccc(-c2cc(C(=O)N3CCCC3)no2)cc1OC ?
HTR5A inv ctr: -5; MOR-DOR inv ag: 3; m5-HT2A agonist: 22*; OPRM1-OPRD1 ag: 0; HTR5A ag ctr: 2; MOR ag counter: -1; HTR2A ag conf: 1

How did CCn1cc(CN2CCC(C(=O)Nc3ccc(Oc4ccccc4F)cc3)CC2)cn1 do in these assays?
m5-HT2A agonist: 15*; MOR ag counter: -1; HTR2A ag conf: -6

How did Cc1sc2ncnc(N3CCCCC3C)c2c1C (stereo not drawn) do in these assays?
HTR5A inv ctr: -5; MOR-DOR inv ag: -18; m5-HT2A agonist: 0; OPRM1-OPRD1 ag: 3; HTR5A ag ctr: 1

How did CN(C)S(=O)(=O)c1ccc(N2CCCC2)c(C(=O)N2CCN(S(=O)(=O)c3ccc(F)cc3)CC2)c1 do in these assays?
HTR5A inv ctr: 22; MOR-DOR inv ag: 1; m5-HT2A agonist: -1; OPRM1-OPRD1 ag: 0; HTR5A ag ctr: -9

Results for CC(=O)Nc1ccc(Nc2nc(C)c([N+](=O)[O-])c(N(C)c3ccccc3)n2)cc1 ?
HTR5A inv ctr: 16; MOR-DOR inv ag: 5; m5-HT2A agonist: 25*; OPRM1-OPRD1 ag: -1; HTR5A ag ctr: 2; MOR ag counter: 0; HTR2A ag conf: -5

How did COc1cccc(NC(=S)N(CCC(C)C)C2CCN(C(C)=O)CC2)c1 do in these assays?
HTR5A inv ctr: 4; MOR-DOR inv ag: 3; m5-HT2A agonist: 6; OPRM1-OPRD1 ag: -1; HTR5A ag ctr: -1

What do the screens show for `Cc1ccc(S(=O)(=O)/N=C(/Nc2nc(C)cs2)c2ccccc2)cc1`?
HTR5A inv ctr: 7; MOR-DOR inv ag: 20; m5-HT2A agonist: -7; OPRM1-OPRD1 ag: -5; HTR5A ag ctr: -2

What do the screens show for `Cc1ccc(CCN2CC(C(=O)NC(C)C)CC2=O)cc1` (stereo not drawn)?
HTR5A inv ctr: -5; MOR-DOR inv ag: 9; m5-HT2A agonist: 4; OPRM1-OPRD1 ag: -2; HTR5A ag ctr: 1

Results for COc1cccc2c1Oc1ncccc1N(C(=O)CCC(=O)NCc1ccccc1Cl)C2 ?
HTR5A inv ctr: -18; MOR-DOR inv ag: 21; m5-HT2A agonist: 17*; OPRM1-OPRD1 ag: -4; HTR5A ag ctr: -4; MOR ag counter: 0; HTR2A ag conf: 1

How did O=C(O)C1Cc2[nH]cnc2C(c2ccc(F)cc2)N1 (stereo not drawn) do in these assays?
HTR5A inv ctr: -4; MOR-DOR inv ag: 5; m5-HT2A agonist: 0; OPRM1-OPRD1 ag: -1; HTR5A ag ctr: 1

Screening data as filed in PubChem.
